Most compounds without a hit are left out; they make up all but 2.2% or so of the library.
ATXN2 expr inh: reduces ATXN2 reporter expression in HEK-293 cells; Potency, µM (highest dose often 57 µM), most hits filed as inhibitors; 360,000 compounds, 0.72% hits; HEK-293 ATXN2-luciferase reporter, luminescence, 24 h; further: nearly all actives have a fitted effect of over 55% in size
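qHTS (up to 57 uM final) was run with 24 h compound exposure of reporter cells at 37 °C. Each well was multiplexed: SteadyGlo luminescence measured ATXN2-luciferase expression after a fluorogenic Gly-Phe-AFC viability readout (25 uM final).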
LDHA inh: LDHA (human) enzyme inhibition | P00338 | purified LDHA, NADH/diaphorase-resazurin fluorescence; active compounds read low | activity change, % (values are at about 110 or 230 µM) | 480,000 compounds, 0.15% hits; in the data active means activity change below about -30%; inconclusive means mostly about -25% to -30%
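Enzyme activity of human lactate dehydrogenase 5 (2 nM; 0.06 mM NADH, 0.2 mM pyruvate, 5 min, RT) is measured via a resazurin/diaphorase fluorescence readout of residual NADH.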
mIDH1 inhibitor: human IDH1 R132H inhibition; O75874; IDH1-R132H enzyme, NADPH consumption, diaphorase/resazurin fluorescence; Potency, µM (top dose mostly 76.6 µM), actives largely listed as inhibitors; 390,000 compounds, 0.093% hits; further: nearly all actives have a fitted effect of over 65% in size
Target sequence (O75874 whole entry R132H, stated change not applied): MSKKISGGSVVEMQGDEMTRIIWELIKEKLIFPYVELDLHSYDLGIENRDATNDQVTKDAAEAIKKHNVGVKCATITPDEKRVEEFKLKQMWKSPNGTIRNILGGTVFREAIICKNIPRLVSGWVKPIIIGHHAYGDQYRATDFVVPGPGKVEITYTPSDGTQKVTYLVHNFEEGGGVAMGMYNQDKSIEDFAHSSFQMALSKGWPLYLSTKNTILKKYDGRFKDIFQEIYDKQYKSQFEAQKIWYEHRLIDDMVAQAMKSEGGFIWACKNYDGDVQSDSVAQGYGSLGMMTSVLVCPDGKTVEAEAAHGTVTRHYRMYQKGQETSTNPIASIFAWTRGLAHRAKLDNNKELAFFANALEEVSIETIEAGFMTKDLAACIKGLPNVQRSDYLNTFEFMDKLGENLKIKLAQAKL
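IDH1-R132H (0.5 ug/mL) preincubated 30 min with compound, then NADPH (0.016 mM) and alpha-KG (2 mM) added; 80 min at RT, pH 7.5. Remaining NADPH coupled via diaphorase/resazurin to fluorescence (540/590 nm); concentration-response curves normalized to no-enzyme control.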
TGFb inhibitor: TGF-b pathway inhibition; HepG2 CAGA-GFP TGF-b/SMAD3 reporter, GFP fluorescence, 18 h; TGF-beta stimulated, 500 pg/mL final; Potency, µM (top dose mostly 46.1 µM), most hits filed as inhibitors; 410,000 compounds, 1.2% hits; further: nearly all actives have a fitted effect of over 65% in size
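Smad-responsive CAGA-GFP expression was quantified in HEPG2 cells exposed to compounds and 500 pg/mL final TGF-beta for 18 h at 37 degrees C; unstimulated wells defined full inhibition.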
HepG2 tox: HepG2 cytotoxicity, counter-screen for TGF-b inhibitors | AID 588856 | HepG2 CAGA-GFP viability, ATP luminescence, 18 h | 410,000 compounds, 0.76% hits | Potency, µM (top dose mostly 46.1 µM), actives largely listed as cytotoxic
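HepG2 CAGA-GFP cells (1000/well, DMEM with 1% FBS) received compound, then TGF-beta at 500 pg/mL final, and were incubated 18 hours at 37 degrees C. Viability was read by CellTiter-Glo luminescence. Media-only wells were set as complete cell-killing and DMSO as no toxicity.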
S2 tox: reduces viability in counter-screen for ATXN expression inhibitors; S2 cells (HEK-293 line with an ATXN2-luciferase reporter) viability, CellTiter-Fluor protease fluorescence, 24 h; Potency, µM (doses to about 56.7 µM), usual class: cytotoxic; 400,000 compounds, 0.49% hits; AID 651635; further: nearly all actives have a fitted effect of over 40% in size
A number is an active result; n = inactive; u = inconclusive; x = no result given; ! = not confirmed by another sample; [ ] = dose if it differs, or a comment. Unless noted, the call rests on the fitted dose curve; in most records, active means well fitted curve in the direction sought with a large enough effect; inconclusive means small, poorly fitted or top-dose-only effect, or another doubt; inactive means no such curve, though single readings can be large; an effect the other way counts as inactive or inconclusive.

SMILES	ATXN2 expr inh	LDHA inh	mIDH1 inhibitor	TGFb inhibitor	HepG2 tox	S2 tox
O/N=C1\C(=C\c2ccccc2)N2CCC1CC2	x	n	x	x	x	x
OC(c1ccccc1)(c1ccccc1)C1CCNCC1	n	n	n	n	n	n
CN(CC#CCN1CCCC1)C(=O)c1cccc(Cl)c1	n	n	x	n	n	u
CC[n+]1c(-c2ccccc2)c2cc(N)ccc2c2ccc(N)cc21	7.1µM!	n	n	u	n	u
CCN1/C(=C\C=C\C2=[N+](CC)c3ccccc3C2(C)C)C(C)(C)c2ccccc21	u	n	35µM	u	n	2.8µM
CN(CCc1ccccc1)Cc1c[nH]c2ccccc12	x	n	n	14µM	11µM	u
COc1ccc(-n2nnnc2C(c2ccccc2OC(F)(F)F)N2CCC3(CC2)C(=O)NCN3c2ccccc2)cc1 (stereo not drawn)	u	n	x	11µM	n	x
C[C@@H]1CN([C@H](C)CO)S(=O)(=O)c2ccc(C#Cc3cccc(F)c3)cc2O[C@@H]1CN(C)C(=O)CN1CCOCC1	u	n	n	u	n	20µM
CC(=O)Nc1ccc(C(=O)OCC(=O)Nc2ccc(Cl)cc2C(=O)c2ccccc2)cc1	n	n	u	n	n	n
COc1ccc(OCC(=O)Nc2ccc(Cl)cc2C(=O)c2ccccc2)cc1	n	n	n	n	n	n
Cc1cccc(Cn2cc(C=O)c3ccccc32)c1	u	n	n	1.1µM	n	n
COc1ccccc1C=C1C(=O)NC(=S)NC1=O	n	-57	n	n	n	n
O=c1[nH]c2ccccc2n1C1CCN(C(c2ccnc3ccccc23)c2nnnn2-c2ccc3c(c2)OCCO3)CC1 (stereo not drawn)	n	n	x	u	n	u
On1ccccc1=S	0.28µM	n	n	0.28µM	1µM	0.32µM
CN(C)C(=O)Oc1ccnc2cc(Cl)ccc12	n	n	n	n	n	n
Cc1cc(OCC(=O)N[C@@H](Cc2ccccc2)C(=O)O)c2c3c(c(=O)oc2c1)CCCC3	n	n	n	n	n	n
CCCC1CCCCN1 (stereo not drawn)	n	x	x	x	x	n
CC(Cc1ccccc1)N(C)C (stereo not drawn)	x	n	x	x	x	x
CCOC(=O)c1ccc(N2C(=O)c3n[nH]c(-c4cccs4)c3C2c2ccc(Cl)cc2Cl)cc1 (stereo not drawn)	u	n	n	4.5µM	n	u
COc1cc(C=C2C(=O)NC(=O)NC2=O)ccc1OCc1ccc([N+](=O)[O-])cc1	n	n	n	n	n	n
CCOP(=O)(CCP(=O)(OCC)OCC)OCC.C[CH2][Sn]([Cl])([Cl])[CH2]C	19µM	n	n	u	n	u
CC(=O)c1ccc2c(c1)N(CCCN(C)C)c1ccccc1S2	u	n	n	n	n	u
O=c1nc(/C=C/c2ccc(Cl)cc2Cl)cc(C(F)(F)F)[nH]1	x	n	n	16µM	11µM	n
COc1cccc2c1C(=O)c1c(O)c3c(c(O)c1C2=O)C[C@@](O)(C(=O)CO)CC3OC1CC(N2CCOC(OC)C2)C(O)C(C)O1 (stereo partly drawn)	28µM	x	x	x	x	45µM
N=C1c2ccccc2CN1NC(=O)c1ccc(Br)cc1	n	n	n	n	n	n
CCC(C)C1NC(=O)C(NC(=O)C(CC(C)C)N(C)C(=O)C2CCCN2C(=O)C(C)O)C(C)OC(=O)C(Cc2ccc(OC)cc2)N(C)C(=O)C2CCCN2C(=O)C(CC(C)C)NC(=O)[C@H](C)C(=O)[C@H](C(C)C)OC(=O)CC1O (stereo partly drawn)	u	n	n	n	n	0.013µM
Nc1c(C(=O)NCc2ccco2)c2nc3ccccc3nc2n1Cc1ccccc1	x	n	n	11µM	n	x
Oc1cc(Cl)ccc1Oc1ccc(Cl)cc1Cl	40µM!	n	n	18µM	n	40µM!
C=CCOc1ccc(CNCCc2ccc(OC)cc2)cc1	x	n	x	x	x	x
CC(=O)OC1C(O)C(C)OC(OC2C(OC(=O)C3CCC4C(C3)OC3(CC(OC(=O)/C=C/c5ccccc5)C(C)CO3)C43CO3)OC(C)C(O)C2OC(C)=O)C1O (stereo not drawn)	0.21µM	n	n	u	n	u
